Measured values published in PubChem BioAssay (NCI).
Compounds without any hit were thinned out: in the full panel of roughly 79,000, 15% have a hit. Calls of active or inactive are those of the source. Rule as the data show it: active = growth inhibition above about 70%; inactive = the rest. *1 amine or outer side, *2 acyl side, *3 side chain or, on linkers, in order; H or OH if unused. Where a SMILES comes first, the peptide text is derived from it. The star is where a group is joined. γGlu = O=C(O)[CH](CCC(=O)[*:2])N[*:1]; NHOH = ON*

test: NCI Yeast Anticancer Drug Screen. Data for the sgs1 mgt1 strain (AID 161);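 also: 0% = growth of cultures given vehicle only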; conditions: S. cerevisiae sgs1 mgt1 strain, at 50.0 µM, stronger effect = higher value
Procedure, shortened: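 Inhibition of yeast growth, normalised to vehicle-treated controls, is reported for a strain bearing genetic alterations in DNA damage repair.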

Row | SMILES | growth inhibition
1 | CCSC(OC(C)=O)C(Nc1ccc([N+](=O)[O-])cc1[N+](=O)[O-])C(OC(C)=O)C(OC(C)=O)C(COC(C)=O)OC(C)=O (stereo not given) | 6.2% (inactive)
2 | O=C1NC2Cc3ccccc3C(C2)O1 (stereo not given) | 1.85% (inactive)
3 | Fc1ccc2c(c1)Nc1ccccc1S2 | 7.65% (inactive)
4 | CNc1ccc(Br)cc1[N+](=O)[O-] | -12.9% (inactive)
5 | NCCS/C=C/C(=O)Oc1ccc(Br)cc1 | 12.1% (inactive)
6 | Cc1nn2c(-c3ccccc3)cnnc2c1-c1ccccc1 | -12.8% (inactive)
7 | CCCCCCCCCCCCCCSc1ccc2ccccc2c1 | -2.7% (inactive)
8 | CC(C(=O)O)/C(=C\c1ccc2c(c1)OCO2)C(=O)O (stereo not given) | -12.9% (inactive)
9 | O=C(O)CC(NC(=O)C(CC(=O)OCc1ccccc1)NC(=O)OCc1ccccc1)C(=O)OCc1ccccc1 (stereo not given) | 27.4% (inactive)
10 | C=C(C)C1CCC2(C)CC3C(=C)CC(O)C(O)C3(C)CCC12 (stereo not given) | 90.8% (active)
11 | O=c1ccn(Cc2ccccc2)c(=O)[nH]1 | 4.35% (inactive)
12 | Oc1cc(CN2CCOCCOCCOCCOCC2)c(O)cc1CN1CCOCCOCCOCCOCC1 | 8.9% (inactive)
13 | O=c1[nH]c(=O)c2ncn(-c3ccc(Cl)cc3)c2[nH]1 | 7.1% (inactive)
14 | OC(c1ccc(Cl)cc1)c1nc2ccccc2[nH]1 (stereo not given) | 35.5% (inactive)
15 | COc1cc(OC)c2nccc(NCCCN(C)C)c2c1[N+](=O)[O-] | 5.75% (inactive)
16 | CSc1n[nH]c(NC(=O)c2ccccc2Cl)n1 | 1.5% (inactive)
17 | C1CCC(C(CCCCC(C2CCCCC2)C2CCCCC2)C2CCCCC2)CC1 | 27.2% (inactive)
18 | CC(=O)NC(c1ccc(F)cc1)(c1ccc(F)cc1)C(F)(F)F | 42.2% (inactive)
19 | CCC(O)C(C)CO (stereo not given) | 19.3% (inactive)
20 | COC(=O)c1cc(C(=O)OC)c(CC(=O)C(=O)Nc2ccc(Cl)c(C(F)(F)F)c2)nc1CC(=O)C(=O)Nc1ccc(Cl)c(C(F)(F)F)c1 | -30.9% (inactive)

Row | SMILES | growth inhibition
21 | CN1C/C(=C\C=C\c2ccccc2)C(=O)/C(=C/C=C/c2ccccc2)C1 | 14.8% (inactive)
22 | O=C(OCC(OC(=O)c1ccccc1)C1CC(C(O)C2CCCCC2)C(=O)O1)c1ccccc1 (stereo not given) | 45.9% (inactive)
23 | CC(COc1ccccc1)OC=O (stereo not given) | 8.2% (inactive)
24 | NC(CCC(=O)NC(CCC(=O)NO)C(=O)NCC(=O)O)C(=O)O (stereo not given) (γGlu-Glu(NHOH)-Gly-OH; configuration not given here) | -11.6% (inactive)
25 | COC(=O)C1=C(C(=O)OC)C2(C(=O)OC)OC1(OC)C(C1(C(=O)OC)C(C(=O)OC)=C1C(=O)OC)=C2C(=O)OC (stereo not given) | 8.9% (inactive)
26 | CCN(CC)c1ccc(NC(=S)Nc2cccc(C(F)(F)F)c2)c(C)c1 | 52.2% (inactive)
27 | C/C(=N/O)c1ccc[nH]1 | -5.5% (inactive)
28 | CC(NC(=O)OC(C)(C)C)C(=O)C(N)=O (stereo not given) | -27.9% (inactive)
29 | CCOC(CN1CCCCC1)OCC | 17.1% (inactive)
30 | O=Cc1c(O)nc[nH]c1=O | -4.15% (inactive)
31 | COc1ccc2c(c1)CCC1C2CCC2(C)C(=O)C(n3cnc4c(SC)ncnc43)CC12 (stereo not given) | 58.4% (inactive)
32 | CC(C)(O)/C(=N/O)c1ccc(-c2ccccc2)cc1 | 0.35% (inactive)
33 | C=CCN=C(N)SCCN(CCSC(N)=NCC=C)C(N)=O | 36.2% (inactive)
34 | COc1cccc(NC(=O)CC(=O)N2N=C(C)C(N=Nc3ccc(S(=O)(=O)c4ccc(N=NC5C(=O)N(C(=O)CC(=O)Nc6cccc(OC)c6)N=C5C)cc4)cc3)C2=O)c1 (stereo not given) | 8.9% (inactive)
35 | Cn1c(-c2ccccc2)nc(-c2ccccc2)[n+]1[O-] | 1.85% (inactive)
36 | Cc1cccc(O)c1C(=O)O | -15.6% (inactive)
37 | COc1cc(OC)c(NC(=O)NC(C)(C)C)cc1Cl | 17.1% (inactive)
38 | CCOC(=O)c1nc2ccc(C(F)(F)F)cc2nc1NCc1ccc(F)cc1 | 20.7% (inactive)
39 | CN(C)CCCNC=O | -26.2% (inactive)
40 | Nc1nc(N)c2nc(CNc3ccc(C(=O)NC(CCCNC(=O)c4ccccc4C(=O)O)C(=O)O)cc3)cnc2n1 (stereo not given) | 7.6% (inactive)
